Values joined by “and” are separate entries in the source; they are usually repeats but may differ in a detail not shown here. Equal entries are not always repeated. Results filed as inconclusive are left out. A structure can be active in one record and inactive in another. Active and inactive are the calls of the source. Unless noted, the call rests on the fitted dose curve; in most records, active means well fitted curve in the direction sought with a large enough effect; inconclusive means small, poorly fitted or top-dose-only effect, or another doubt; inactive means no such curve, though single readings can be large; an effect the other way counts as inactive or inconclusive.
How the values were obtained:
[1] = target: Beta-2 adrenergic receptor (Homo sapiens) (UniProt P07550); assay: qHTS validation assay of beta-arrestin-biased ligands of beta2-adrenergic receptor (AID 485366); further: 0% is about no effect
Method in brief: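 Luminescence from a tTA-responsive luciferase, induced when recombinant beta-arrestin is recruited to recombinant beta2-AR, served as the agonism signal. Cells were exposed to compound for 18 hr at 37 degrees C; titrations spanned up to 46 microM.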

[2] = Quantitative high throughput screen for delayed death inhibitors of the malarial parasite plastid, 96 hour incubation (AID 488745); further: nearly all actives have a fitted effect of over 70% in size; further: potency means the concentration at half of the fitted maximal effect
Method in brief: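 Growth of reporter-bearing P. falciparum in red cells is measured after 96 h with compound, covering two erythrocytic cycles. Luminescence from the integrated luciferase serves as the growth signal.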

[3] = Quantitative high throughput screen for delayed death inhibitors of the malarial parasite plastid, 48 hour incubation (AID 488752); further: on the % scale 0 is the no-effect control and ±100 the full control effect; nearly all actives have a fitted effect of over 65% in size
Method in brief: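 One parasite generation (48 h, 37 C, 5% CO2) of luciferase-reporter P. falciparum in erythrocytes is run with test compound; decreased luminescence indicates inhibited growth.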

[4] = target: Thioredoxin reductase 1, cytoplasmic (Rattus norvegicus) (UniProt O89049); assay: qHTS Assay for Substrates of Mammalian Selenoprotein Thioredoxin Reductase 1 (TrxR1) (AID 488772);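 further: NADPH fluorescence in the first read after selenite addition and not the 8 min delta; series mostly up to about 57 µM; 0% is about no effect; a drop in NADPH fluorescence below the no-compound background marks a TrxR1 substrate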
Method in brief: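 Quantitative HTS in Tris-HCl buffer at pH 7.5 with EDTA and Tween-20, using rat TrxR1, 400 uM NADPH and 400 uM selenite (final). A fall in initial NADPH fluorescence relative to background marked substrate behaviour.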

[5] = target: Thioredoxin reductase 1, cytoplasmic (Rattus norvegicus) (UniProt O89049); assay: qHTS Assay for Inhibitors of Mammalian Selenoprotein Thioredoxin Reductase 1 (TrxR1) (AID 488773); conditions: Potency: inhibition; further: nearly all actives have a fitted effect of over 40% in size; further: potency means the concentration at half of the fitted maximal effect
Method in brief: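 Steps: enzyme (90 nM) plus NADPH (400 uM final), 5 min at ~22 deg C; compound added, 15 min; selenite (400 uM final) added; fluorescence followed for 8 min. Concentration-response curves derived from the normalized delta values.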

[6] = target: M-phase phosphoprotein 8 (Homo sapiens) (UniProt Q99549); assay: qHTS Validation Assay for Inhibitors for MPP8 Chromodomain Interactions with Methylated Histone Tails (AID 488949); further: nearly all actives have a fitted effect of over 55% in size; further: potency means the concentration at half of the fitted maximal effect
Method in brief: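 AlphaScreen read-out: streptavidin donor and nickel chelate acceptor beads (final 10 ug/mL), 30 min in the dark at RT. Complex of 50 nM MPP8 and 50 nM b-H3(1-18)K9me3 peptide had been exposed to compounds for 30 min beforehand.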

[7] = target: Chromobox protein homolog 1 (Homo sapiens) (UniProt P83916); assay: qHTS Validation Assay for Inhibitors of HP1-beta Chromodomain Interactions with Methylated Histone Tails (AID 488953); further: nearly all actives have a fitted effect of over 50% in size; further: potency means the concentration at half of the fitted maximal effect
Method in brief: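 Measured as loss of AlphaScreen luminescence from streptavidin donor and nickel acceptor beads (10 ug/mL final) bridging HP1-beta and biotin-H3(1-18)K9me3, each 50 nM. Compounds met the preassembled complex for 30 min at RT.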

[8] = target: Methanococcus maripaludis chaperonin (MmCpn) (UniProt Q6LX38); assay: High-Throughput Screening for Modulators of Cytosolic Chaperonin Activity: MmCpn Primary Screen (AID 488978);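 further: 50 nM MmCpn enzyme hydrolysing 30 µM ATP at 37 °C; 0% is about no effect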
Method in brief: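 ADP formation read by HTRF Transcreener, 665/590 nm emission after 320 nm excitation. Enzyme: archaeal chaperonin at 50 nM final; substrate ATP 30 uM final; 10 min, 37C, after 5 min compound preincubation at RT.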

[9] = target: Transient receptor potential cation channel subfamily V member 1 (Homo sapiens) (UniProt Q8NER1); assay: HTS Assay for Compounds that Act as Enhancers of the Vanilloid Receptor 1 (AID 488979); further: 0% is about no effect
Method in brief: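 Calcium influx kinetics via Fluo-8 (480/520 nm) in TRPV1-expressing cells, 2000/well cultured overnight at 35.5C. Compound-alone read 3 min (agonist phase), followed by EC20 capsaicin challenge for 2 min (enhancer phase).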

[10] = target: D(1A) dopamine receptor (Homo sapiens) (UniProt P21728); assay: HTS Assay for Allosteric Agonists of the Human D1 Dopamine Receptor: Primary Screen for Agonists (AID 488981); further: 0% is about no effect
Method in brief: (§1)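 Calcium flux in an inducible, force-coupled HEK293 Trex D1 line (overnight at 30 C): agonist mode is the 180 s kinetic read after compound; potentiator mode is the following 180 s read after dopamine at EC20.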

[11] = target: D(1A) dopamine receptor (Homo sapiens) (UniProt P21728); assay: HTS Assay for Allosteric Agonists of the Human D1 Dopamine Receptor: Primary Screen for Antagonists (AID 488983);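 further: calcium flux response to an EC80 dopamine challenge measured with no-wash dye; nearly all actives have a fitted effect of over 65% in size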; further: potency means the concentration at half of the fitted maximal effect
Method in brief: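 Screening of inducible HEK293 T-REx D1 cells: compound first, EC80 dopamine 180 s later, each phase read kinetically for calcium over 180 s.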

[12] = Validation screen for small molecules that induce genotoxicity in human embryonic kidney (HEK293T) cells expressing luciferase-tagged ELG1 (AID 493106); further: 0% is about no effect
Method in brief: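 Reporter-gene quantitative HTS in HEK293T cells carrying luciferase-tagged ELG1, whose level climbs under genotoxic stress. Compound exposure lasts 16 hr at 37 °C before luciferase detection.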

[13] = target: ATPase family AAA domain-containing protein 5 (Homo sapiens) (UniProt Q96QE3); assay: Validation screen for small molecules that inhibit ELG1-dependent DNA repair in human embryonic kidney (HEK293T) cells expressing luciferase-tagged ELG1 (AID 493107); further: nearly all actives have a fitted effect of over 70% in size; further: potency means the concentration at half of the fitted maximal effect
Method in brief: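 Quantitative HTS in HEK293T cells carrying luciferase-tagged ELG1, stimulated with 5-fluorouridine alongside compound for 16 hr. Loss of luciferase signal marks inhibition of ELG1 response.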

[14] = target: Thyrotropin-releasing hormone receptor (Homo sapiens) (UniProt P34981); assay: qHTS for Small Molecule Agonists and Allosteric Enhancers of Human TRH Receptor: Validation Screen for Agonists (AID 493127;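 active means calcium activation more than 3 SD above the typical response in the agonist read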;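 further: intracellular calcium rise by fluo-8 fluorescence before TRH EC20 addition; 0% is about no effect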); conditions: TRH receptor agonist cell assay; at 2 µM; stronger effect = higher value
Method in brief: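 Gq-coupled calcium mobilization in TRHR cells after compound addition, monitored kinetically with fluo-8 dye on an FDSS reader.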

[15] = target: Thyrotropin receptor (Homo sapiens) (UniProt P16473); assay: qHTS Assay for Antagonists of the Thyroid Stimulating Hormone Receptor (AID 488980); further: series mostly up to about 58 µM; 0% is about no effect
Method in brief: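 TSHR-HEK293 cells; 70 uM RO 20-1724 PDE inhibitor; compound + EC80 TSH (4 nM final); anti-cAMP cryptate antibody/cAMP-d2 in lysis buffer, 30 min RT; HTRF 665/620 nm read.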

[16] = target: D(1A) dopamine receptor (Homo sapiens) (UniProt P21728); assay: HTS Assay for Allosteric Agonists of the Human D1 Dopamine Receptor: Primary Screen for Potentiators (AID 488982); further: 0% is about no effect
Method in brief: as §1

[17] = target: ATP-dependent 6-phosphofructokinase (Trypanosoma brucei brucei) (UniProt O15648); assay: qHTS Assay to Find Inhibitors of T. brucei phosphofructokinase: hit validation (AID 492961);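 further: luminescence reports ADP formed as PFK phosphorylates fructose-6-phosphate with ATP; series mostly up to about 51 µM; on the % scale 0 is the no-effect control and ±100 the full control effect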
Method in brief: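 Measures ADP output of PFK (1.25 nM) at 0.1 mM ATP, 0.5 mM F6P, pH 8.0 TEA buffer with 5 mM MgCl2. No-enzyme wells define full inhibition; uninhibited enzyme wells define zero.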

[18] = target: Flap endonuclease 1 (Homo sapiens) (UniProt P39748); assay: qHTS Validation Assay for the Inhibitors of Human Flap endonuclease 1 (FEN1) (AID 488816); further: potency means the concentration at half of the fitted maximal effect
Method in brief: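 Readings taken at 0 and 15 min after starting the reaction with 50 nM (final) substrate supplied the signal. Compounds had first sat with 10 nM FEN1 reagent for 15 min at room temperature. Values come from Hill-equation concentration-response fits.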

Sequence of D(1A) dopamine receptor (Homo sapiens) (P21728 whole entry, looked up): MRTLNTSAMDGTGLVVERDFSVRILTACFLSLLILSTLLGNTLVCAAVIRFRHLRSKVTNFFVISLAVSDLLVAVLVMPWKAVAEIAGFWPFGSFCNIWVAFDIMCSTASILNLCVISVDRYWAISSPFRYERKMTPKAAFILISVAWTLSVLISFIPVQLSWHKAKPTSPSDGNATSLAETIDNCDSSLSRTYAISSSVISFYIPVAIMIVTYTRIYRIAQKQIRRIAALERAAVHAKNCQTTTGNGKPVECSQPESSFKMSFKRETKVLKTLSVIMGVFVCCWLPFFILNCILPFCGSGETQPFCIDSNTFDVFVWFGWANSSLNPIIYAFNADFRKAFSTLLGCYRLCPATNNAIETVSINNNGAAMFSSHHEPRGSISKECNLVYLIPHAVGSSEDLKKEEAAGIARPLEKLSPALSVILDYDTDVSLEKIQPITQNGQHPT
Sequence of Beta-2 adrenergic receptor (Homo sapiens) (P07550 whole entry, looked up): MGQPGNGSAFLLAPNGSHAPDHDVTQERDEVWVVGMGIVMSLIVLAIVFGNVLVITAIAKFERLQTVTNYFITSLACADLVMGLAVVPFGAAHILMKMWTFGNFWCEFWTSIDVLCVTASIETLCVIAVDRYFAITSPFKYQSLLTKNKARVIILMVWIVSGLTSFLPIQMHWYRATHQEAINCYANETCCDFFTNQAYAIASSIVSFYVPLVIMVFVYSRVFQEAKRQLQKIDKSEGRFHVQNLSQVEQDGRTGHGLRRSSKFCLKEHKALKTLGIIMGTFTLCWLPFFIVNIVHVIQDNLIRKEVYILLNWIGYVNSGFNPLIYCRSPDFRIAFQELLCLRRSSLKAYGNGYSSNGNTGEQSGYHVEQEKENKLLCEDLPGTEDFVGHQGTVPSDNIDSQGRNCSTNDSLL
Sequence of ATPase family AAA domain-containing protein 5 (Homo sapiens) (Q96QE3 whole entry, looked up, the tested form may be a part): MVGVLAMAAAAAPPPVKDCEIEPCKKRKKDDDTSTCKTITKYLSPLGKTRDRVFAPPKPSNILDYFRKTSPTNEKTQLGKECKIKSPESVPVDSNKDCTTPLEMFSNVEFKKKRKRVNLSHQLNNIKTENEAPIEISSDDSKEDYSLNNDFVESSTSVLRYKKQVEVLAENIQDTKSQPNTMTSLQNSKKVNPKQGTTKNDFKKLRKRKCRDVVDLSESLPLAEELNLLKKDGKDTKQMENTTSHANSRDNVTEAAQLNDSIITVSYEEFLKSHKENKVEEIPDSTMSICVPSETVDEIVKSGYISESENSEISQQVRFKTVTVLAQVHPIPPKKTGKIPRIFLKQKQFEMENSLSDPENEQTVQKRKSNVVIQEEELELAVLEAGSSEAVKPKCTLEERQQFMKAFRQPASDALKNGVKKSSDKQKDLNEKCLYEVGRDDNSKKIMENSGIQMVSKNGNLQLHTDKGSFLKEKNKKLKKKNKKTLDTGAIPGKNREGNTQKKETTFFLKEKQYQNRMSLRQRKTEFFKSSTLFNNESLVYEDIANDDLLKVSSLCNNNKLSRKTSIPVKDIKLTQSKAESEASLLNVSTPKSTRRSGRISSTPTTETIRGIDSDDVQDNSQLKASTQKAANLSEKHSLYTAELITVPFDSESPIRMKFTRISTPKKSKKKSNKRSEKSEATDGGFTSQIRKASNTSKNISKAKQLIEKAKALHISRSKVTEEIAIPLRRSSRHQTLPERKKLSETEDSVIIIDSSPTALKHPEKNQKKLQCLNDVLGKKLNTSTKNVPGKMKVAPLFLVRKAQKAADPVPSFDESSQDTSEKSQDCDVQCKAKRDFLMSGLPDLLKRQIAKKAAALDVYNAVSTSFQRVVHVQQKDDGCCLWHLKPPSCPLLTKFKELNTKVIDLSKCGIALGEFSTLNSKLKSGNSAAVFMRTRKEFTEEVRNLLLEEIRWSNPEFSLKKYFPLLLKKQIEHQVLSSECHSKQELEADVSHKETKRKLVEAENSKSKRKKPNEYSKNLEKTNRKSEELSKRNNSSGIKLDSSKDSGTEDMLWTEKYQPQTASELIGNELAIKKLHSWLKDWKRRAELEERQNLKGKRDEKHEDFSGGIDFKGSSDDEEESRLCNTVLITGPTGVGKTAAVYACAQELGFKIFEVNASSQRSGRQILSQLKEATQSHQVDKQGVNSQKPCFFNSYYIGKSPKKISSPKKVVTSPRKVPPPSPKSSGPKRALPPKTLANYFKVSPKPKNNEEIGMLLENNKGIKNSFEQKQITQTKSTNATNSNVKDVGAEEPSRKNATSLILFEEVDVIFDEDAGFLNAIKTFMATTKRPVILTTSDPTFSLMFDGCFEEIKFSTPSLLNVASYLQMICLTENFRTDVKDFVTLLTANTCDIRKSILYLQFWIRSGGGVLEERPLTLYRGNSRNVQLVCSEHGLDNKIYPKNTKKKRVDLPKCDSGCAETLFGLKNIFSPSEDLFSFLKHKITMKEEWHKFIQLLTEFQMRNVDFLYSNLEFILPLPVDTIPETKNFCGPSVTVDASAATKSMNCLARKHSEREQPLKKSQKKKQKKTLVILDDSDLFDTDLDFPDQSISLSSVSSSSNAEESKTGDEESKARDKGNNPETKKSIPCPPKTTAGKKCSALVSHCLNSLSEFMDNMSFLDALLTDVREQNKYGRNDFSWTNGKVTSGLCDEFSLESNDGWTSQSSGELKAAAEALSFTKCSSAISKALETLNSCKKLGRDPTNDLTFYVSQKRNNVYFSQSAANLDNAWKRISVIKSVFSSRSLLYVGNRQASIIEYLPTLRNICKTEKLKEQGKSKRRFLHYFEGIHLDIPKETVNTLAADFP
Sequence of M-phase phosphoprotein 8 (Homo sapiens) (Q99549 whole entry, looked up): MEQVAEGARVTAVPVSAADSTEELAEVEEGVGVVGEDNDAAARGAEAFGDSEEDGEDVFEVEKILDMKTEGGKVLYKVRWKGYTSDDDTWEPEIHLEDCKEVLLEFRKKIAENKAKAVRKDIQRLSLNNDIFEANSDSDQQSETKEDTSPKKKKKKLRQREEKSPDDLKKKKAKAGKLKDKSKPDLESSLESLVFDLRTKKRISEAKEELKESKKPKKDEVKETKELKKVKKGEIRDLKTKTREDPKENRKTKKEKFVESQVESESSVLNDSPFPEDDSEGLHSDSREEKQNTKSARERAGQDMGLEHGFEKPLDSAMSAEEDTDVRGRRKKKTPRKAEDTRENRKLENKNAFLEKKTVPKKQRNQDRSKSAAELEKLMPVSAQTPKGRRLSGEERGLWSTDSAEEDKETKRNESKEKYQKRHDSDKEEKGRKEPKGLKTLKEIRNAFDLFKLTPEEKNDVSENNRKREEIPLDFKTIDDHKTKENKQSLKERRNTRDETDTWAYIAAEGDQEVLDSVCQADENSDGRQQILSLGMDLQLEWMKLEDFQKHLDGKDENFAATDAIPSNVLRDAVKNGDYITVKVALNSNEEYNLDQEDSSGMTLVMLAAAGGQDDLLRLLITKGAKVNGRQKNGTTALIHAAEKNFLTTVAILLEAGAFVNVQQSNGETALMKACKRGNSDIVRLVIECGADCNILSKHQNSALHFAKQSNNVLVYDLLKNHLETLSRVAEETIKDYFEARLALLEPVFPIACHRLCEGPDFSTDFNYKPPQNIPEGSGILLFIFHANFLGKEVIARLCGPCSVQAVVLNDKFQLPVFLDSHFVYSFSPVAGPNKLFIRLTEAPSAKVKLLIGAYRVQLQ
Sequence of Thyrotropin-releasing hormone receptor (Homo sapiens) (P34981 whole entry, looked up): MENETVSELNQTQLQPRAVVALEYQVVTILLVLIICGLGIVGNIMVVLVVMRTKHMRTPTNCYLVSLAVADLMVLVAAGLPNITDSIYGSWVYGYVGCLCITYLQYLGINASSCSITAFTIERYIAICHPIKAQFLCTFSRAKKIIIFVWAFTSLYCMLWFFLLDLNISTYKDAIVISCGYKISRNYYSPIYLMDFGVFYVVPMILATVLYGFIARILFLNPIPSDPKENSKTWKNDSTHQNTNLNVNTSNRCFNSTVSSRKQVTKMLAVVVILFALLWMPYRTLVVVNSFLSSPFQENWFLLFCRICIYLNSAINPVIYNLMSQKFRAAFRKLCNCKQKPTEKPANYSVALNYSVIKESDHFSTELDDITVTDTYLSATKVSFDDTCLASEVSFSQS
Sequence of Chromobox protein homolog 1 (Homo sapiens) (P83916 whole entry, looked up): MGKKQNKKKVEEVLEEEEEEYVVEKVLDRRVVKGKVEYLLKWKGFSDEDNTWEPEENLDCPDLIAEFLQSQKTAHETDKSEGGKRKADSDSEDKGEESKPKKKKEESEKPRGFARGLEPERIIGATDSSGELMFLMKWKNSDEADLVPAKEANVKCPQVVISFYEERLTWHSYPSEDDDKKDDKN
Sequence of Flap endonuclease 1 (Homo sapiens) (P39748 whole entry, looked up): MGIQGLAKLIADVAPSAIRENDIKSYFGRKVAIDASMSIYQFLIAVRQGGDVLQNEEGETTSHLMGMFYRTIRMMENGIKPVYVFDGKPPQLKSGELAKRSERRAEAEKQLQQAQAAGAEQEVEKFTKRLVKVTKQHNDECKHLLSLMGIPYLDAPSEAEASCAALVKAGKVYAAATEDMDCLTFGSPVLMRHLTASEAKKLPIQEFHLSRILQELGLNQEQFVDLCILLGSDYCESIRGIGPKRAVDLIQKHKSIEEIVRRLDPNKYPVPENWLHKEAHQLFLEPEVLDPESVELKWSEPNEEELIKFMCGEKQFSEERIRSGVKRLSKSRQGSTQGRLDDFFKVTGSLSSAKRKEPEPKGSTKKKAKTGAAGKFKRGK
Sequence of Thioredoxin reductase 1, cytoplasmic (Rattus norvegicus) (O89049 whole entry, looked up): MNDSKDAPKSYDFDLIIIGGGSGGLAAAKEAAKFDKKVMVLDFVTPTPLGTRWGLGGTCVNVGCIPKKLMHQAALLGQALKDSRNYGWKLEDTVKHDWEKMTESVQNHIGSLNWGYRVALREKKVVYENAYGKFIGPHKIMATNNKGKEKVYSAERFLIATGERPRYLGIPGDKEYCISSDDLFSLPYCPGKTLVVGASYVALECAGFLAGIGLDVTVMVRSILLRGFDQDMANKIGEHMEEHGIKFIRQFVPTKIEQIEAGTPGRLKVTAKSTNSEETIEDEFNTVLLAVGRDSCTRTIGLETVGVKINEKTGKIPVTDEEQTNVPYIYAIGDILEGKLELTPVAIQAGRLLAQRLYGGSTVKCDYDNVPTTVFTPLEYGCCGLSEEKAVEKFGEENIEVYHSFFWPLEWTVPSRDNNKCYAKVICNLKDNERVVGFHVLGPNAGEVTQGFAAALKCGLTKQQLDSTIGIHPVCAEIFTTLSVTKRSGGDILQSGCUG

CC(N)(Cc1ccc(O)c(O)c1)C(=O)O (stereo unspecified)
inactive: outcome [1] | Potency [2] | Potency [3] | outcome [4] | outcome [8] | outcome [9] | Potency [10] | Potency [11] | Potency [12] | Potency [13] | activation [14] 0%
active: Potency [5] 2.99 µM | Potency [6] 79.4 µM and 2.38 µM | Potency [7] 5.32 µM

CCCCCCCCCCCCCCCCCCOC[C@H](COP(=O)([O-])OCC[N+](C)(C)C)OC
inactive: outcome [1] | Potency [2] | Potency [3] | Potency [5] | Potency [6] | Potency [7] | outcome [8] | outcome [9] | outcome [15] | Potency [10] | Potency [16] | Potency [11] | outcome [17] | Potency [13] | activation [14] 0.938%

Oc1cc2c(cc1O)C(c1ccccc1)CNCC2 (stereo unspecified)
inactive: outcome [1] | Potency [2] | Potency [3] | Potency [5] | Potency [6] | outcome [8] | outcome [9] | outcome [15] | Potency [10] | Potency [13] | activation [14] 0.938%

NCC(O)c1ccc(O)c(O)c1 (stereo unspecified)
22.4 µM (active) and inactive: Potency [6]
active: Potency [18] 2.99 µM | Potency [11] 14.1 µM
inactive: outcome [1] | Potency [2] | Potency [3] | outcome [4] | outcome [8] | outcome [9] | Potency [10] | Potency [16]

CCn1c(=O)[nH]c2cc(Cl)c(Cl)cc21
inactive: outcome [1] | Potency [2] | Potency [3] | outcome [4] | Potency [5] | Potency [6] | Potency [7] | outcome [8] | outcome [9] | outcome [15] | Potency [10] | Potency [16] | Potency [11] | activation [14] 1.69%

C=CCn1c(=O)c2c(nc(-c3ccc(S(=O)(=O)O)cc3)n2C)n(C)c1=O
inactive: outcome [1] | Potency [2] | Potency [3] | outcome [4] | Potency [5] | Potency [6] | outcome [8] | outcome [9] | outcome [15] | Potency [10] | Potency [11] | Potency [13] | activation [14] -0.312%

[Li+]
inactive: outcome [1] | Potency [2] | Potency [3] | outcome [4] | Potency [5] | Potency [6] | Potency [7] | outcome [8] | outcome [15] | Potency [10] | Potency [12] | Potency [13] | activation [14] 1.31%

O=C(O)C1CN(CCCP(=O)(O)O)CCN1 (stereo unspecified)
inactive: outcome [1] | Potency [2] | Potency [3] | outcome [4] | Potency [5] | Potency [6] | Potency [7] | outcome [8] | outcome [9] | outcome [15] | Potency [10] | Potency [16] | Potency [11] | Potency [12] | Potency [13] | activation [14] 0.188%

Nc1nc2[nH]c(=O)cnc2c(=O)[nH]1
inactive: outcome [1] | Potency [2] | Potency [3] | Potency [18] | Potency [6] | outcome [8] | outcome [9] | outcome [15] | Potency [10] | Potency [16] | Potency [11] | Potency [13] | activation [14] 0.312%

COc1ccccc1N1CCN(CCCNc2c(C)c(=O)n(C)c(=O)n2C)CC1
active: Potency [2] 14.7 µM
inactive: outcome [1] | outcome [4] | Potency [5] | Potency [18] | Potency [6] | outcome [8] | outcome [9] | outcome [15] | Potency [10] | Potency [16] | Potency [11] | Potency [12] | Potency [13] | activation [14] 0.0625%

O=C(O)Cc1ccc(O)c(O)c1
inactive: outcome [1] | Potency [2] | Potency [3] | outcome [4] | Potency [6] | Potency [7] | outcome [8] | outcome [9] | outcome [15] | Potency [10] | Potency [16] | Potency [11] | Potency [12] | Potency [13] | activation [14] 0.938%
active: Potency [5] 7.52 µM

NCCC1CCCC(CCN)N1 (stereo unspecified)
inactive: outcome [1] | Potency [2] | Potency [3] | outcome [4] | Potency [5] | Potency [6] | Potency [7] | outcome [8] | outcome [9] | outcome [15] | Potency [10] | Potency [11] | Potency [13] | activation [14] 1.19%

NS(=O)(=O)c1cccc2c1c([N+](=O)[O-])cc1nc(O)c(O)nc12
inactive: outcome [1] | Potency [2] | Potency [3] | Potency [5] | Potency [6] | outcome [8] | outcome [9] | outcome [15] | Potency [10] | Potency [16] | Potency [11] | Potency [12] | Potency [13]

C[C@H](O)C(=O)C1=Nc2c(nc(N)[nH]c2=O)NC1
inactive: outcome [1] | Potency [2] | Potency [3] | outcome [4] | Potency [5] | Potency [6] | Potency [7] | outcome [8] | outcome [15] | Potency [16] | Potency [12] | Potency [13] | activation [14] 1.06%

NCC(O)C1CCCCCCC1 (stereo unspecified)
inactive: outcome [1] | Potency [2] | outcome [4] | Potency [5] | Potency [18] | Potency [6] | Potency [7] | outcome [8] | outcome [9] | outcome [15] | Potency [10] | Potency [16] | Potency [11] | Potency [13] | activation [14] 1%

O=C(N[C@@H](Cc1ccccc1)C(=O)CCl)OCc1ccccc1
inactive: outcome [1] | Potency [3] | outcome [4] | Potency [18] | Potency [6] | Potency [7] | outcome [8] | outcome [9] | outcome [15] | Potency [10] | Potency [16] | Potency [12] | activation [14] -3.75%
active: Potency [5] 21.2 µM | Potency [13] 8.2 µM
